# In the library only some 3.4% were active in any assay of this set; here they are far more common.
# ADAM10 inh – inhibitors of human ADAM10; O14672; recombinant ADAM10, EDANS/DABCYL FRET peptide cleavage, 3 h; inhibition, % at 7 µM; 370,000 compounds, 0.62% hits; AID 720582;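 active means inhibition above a per-campaign cutoff equal to the mean of compounds falling between control-based bounds plus 3 SD, cut at about 20% in these data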;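 further: 0% = DMSO wells while the 100% control is not disclosed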
# sPLA2-III inh – Inhibits HGIII-sPLA2 liposome hydrolysis, primary screen; 370,000 compounds, 0.56% hits; QFRET BODIPY PC-A2 liposome hydrolysis, fluorescence; inhibition, % at 12.2 µM;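 active means inhibition above mean plus 3 SD of compounds lying within the high and low control bounds, cut at about 19% in these data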;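 further: 0% = median of test compound wells and 100% = no enzyme DMSO wells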
# KLK7 zymogen act – activators of human kallikrein-7 zymogen; AID 652039; purified proKLK7, EDANS-DABCYL substrate fluorescence; 100% is mature enzyme control, 0% vehicle; activation, % at 7 µM; 370,000 compounds, 0.9% hits;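 active means activation above the mean of all tested compounds plus 3 SD, computed per campaign excluding outliers beyond control limits, cut at about 13% in these data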
# PLCb3 inh – inhibitors of human phospholipase C beta3. Q01970. Purified PLC-beta3, fluorogenic substrate, fluorescence. inhibition, % at 12.2 µM. 370,000 compounds, 0.18% hits;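 further: 0% = median of compound wells on plate and 100% = full blocker control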
# ADAM17 inh – ADAM17 inhibition, QFRET primary screen | P78536 | recombinant ADAM17, EDANS/DABCYL FRET peptide cleavage | inhibition, % at 6.95 µM | 370,000 compounds, 0.83% hits | AID 720648;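 active means inhibition above the mean of compounds lying between control limits plus 3 SD, set per campaign, cut at about 8.5% in these data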;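 further: 0% = DMSO-only wells as the low control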
# Target sequence (P78536 215-824 limits assumed): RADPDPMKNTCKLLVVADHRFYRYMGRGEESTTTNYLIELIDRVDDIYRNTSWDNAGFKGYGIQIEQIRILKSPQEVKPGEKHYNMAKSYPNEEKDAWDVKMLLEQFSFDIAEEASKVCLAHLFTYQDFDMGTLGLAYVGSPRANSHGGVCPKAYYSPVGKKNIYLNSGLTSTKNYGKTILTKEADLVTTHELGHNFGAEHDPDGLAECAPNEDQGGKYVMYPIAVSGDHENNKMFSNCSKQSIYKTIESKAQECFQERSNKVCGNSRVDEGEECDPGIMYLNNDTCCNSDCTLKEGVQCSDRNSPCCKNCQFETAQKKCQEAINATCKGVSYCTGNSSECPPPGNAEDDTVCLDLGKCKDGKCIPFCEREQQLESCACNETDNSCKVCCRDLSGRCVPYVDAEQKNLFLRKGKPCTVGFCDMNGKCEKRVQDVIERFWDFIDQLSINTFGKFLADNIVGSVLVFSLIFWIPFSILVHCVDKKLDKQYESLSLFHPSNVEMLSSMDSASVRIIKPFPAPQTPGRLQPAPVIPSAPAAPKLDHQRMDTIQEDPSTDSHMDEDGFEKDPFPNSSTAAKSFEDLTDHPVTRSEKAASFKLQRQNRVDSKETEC
# PLC-gamma1 inh – inhibitors of human phospholipase C gamma1. 370,000 compounds, 0.84% hits. inhibition, % at 12.2 µM. purified PLC-gamma1, fluorogenic substrate, fluorescence. AID 720700; in the data active means inhibition above about 9.5%
# ADAM10 counter – counter-screen for ADAM17 exosite inhibitors: inhibitors of human ADAM10; recombinant ADAM10, EDANS/DABCYL FRET peptide cleavage, 3 h; 2,900 compounds, 47% hits; inhibition, % at 6.95 µM; shares compounds with ADAM17 inh;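 active means mean inhibition over the triplicate runs exceeds the activity threshold set in the earlier primary screen, cut at about 20% in these data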;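 further: 0% = DMSO wells and 100% = marimastat wells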
# ADAM17 confirm – human ADAM17 inhibition, confirmation; shares compounds with ADAM17 inh; recombinant ADAM17, EDANS/DABCYL QFRET peptide cleavage; inhibition, % at 6.95 µM; 2,900 compounds, 65% hits; AID 743257;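 active means mean inhibition across replicates above the hit cutoff set in the primary screen, cut at about 8.5% in these data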;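 further: 0% = DMSO wells and 100% = marimastat wells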
# PLCg1 ctr – inhibits human PLC-gamma1 in PLC-beta3 counter-screen. shares compounds with PLC-gamma1 inh. purified PLC-gamma1, fluorogenic substrate, fluorescence. inhibition, % at 12.3 µM. 3,300 compounds, 3.1% hits. AID 743258; in the data active means inhibition above about 9.5%
# PLCb3 confirm – human PLC-beta3 inhibition, confirmation; shares compounds with PLC-gamma1 inh; inhibition, % at 12.3 µM; purified PLC-beta3, fluorogenic substrate fluorescence; 3,300 compounds, 1% hits
# hGIII sPLA2 conf – human GIII-sPLA2 inhibition, confirmation | shares compounds with sPLA2-III inh | inhibition, % at 12.2 µM | 2,000 compounds, 34% hits | recombinant hGIII-sPLA2, BODIPY PC-A2 QFRET fluorescence;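 active means mean inhibition across triplicates above the hit cutoff set in the earlier primary screen, cut at about 19% in these data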;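 further: 0% = enzyme with DMSO and 100% = DMSO wells lacking enzyme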
# 535nm interf – 535nm fluorescence interference, HGIII-sPLA2 counter-screen. shares compounds with sPLA2-III inh. inhibition, % at 12.2 µM. 2,000 compounds, 8.5% hits. BODIPY FL product fluorescence interference, QFRET;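 active means average inhibition above the solvent-only control mean plus 3 SD, cut at about 6% in these data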;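 further: 0% = DMSO with substrate plus product and 100% = DMSO with substrate alone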
# The depositor's hits bear a star; . = no result shown. Unless noted, no stated cut-off is given here; in the data, active means inhibition above about 11%; inactive means the rest.
SMILES,ADAM10 inh,sPLA2-III inh,KLK7 zymogen act,PLCb3 inh,ADAM17 inh,PLC-gamma1 inh,PLCg1 ctr,PLCb3 confirm,others
O=C(c1ccc(Cl)cc1)N1CCN(c2ccc(F)cc2)CC1,14,1,0,5,5,11*,-4,0,
Cc1ccc(Nc2ncccc2C(=O)NCc2cccs2)c(C)c1,10,-3,0,2,3,2,.,.,
N#Cc1ccc(S(=O)(=O)N2CCCc3nc(-c4ccc(Br)cc4)ccc32)cc1,-1,-1,0,1,0,1,.,.,
CCCCOCCCNC(=O)C[C@H]1C(=O)N(Cc2ccc(OC)cc2)C2=CCCCC[C@@]21C(=O)OC,2,-14,0,-5,-3,-1,.,.,
CC(=O)Nc1cc(S(=O)(=O)Nc2ccccc2C)c(C)cc1C,10,2,0,6,4,9.8*,-2,3,
O=C(O)c1cc(O)c2c(c1)[C@H]([C@H]1c3cc(C(=O)O)cc(O)c3C(=O)c3c(O[C@@H]4O[C@H](CO)[C@@H](O)[C@H](O)[C@H]4O)cccc31)c1cccc(OC3O[C@H](CO)[C@@H](O)[C@H](O)[C@H]3O)c1C2=O (some centres not stated),-255,27*,0,19*,16*,33*,28*,7,ADAM10 counter=-367;ADAM17 confirm=9.7*;hGIII sPLA2 conf=3;535nm interf=1
COc1ccccc1COCC(O)CN1CCN(S(=O)(=O)c2cccc(F)c2)CC1 (configuration not stated),-8,-6,0,0,8,15*,-2,2,
O=C(NCCc1ccccc1Cl)[C@@H]1CCCN1C(=O)[C@@H](NS(=O)(=O)c1ccc(F)cc1F)c1ccccc1,6,-18,0,9,3,3,.,.,
C=CCC[C@@H](Cc1ccc(F)cc1)C(=O)OC[C@H](C)NC(=O)[C@H](CC=C)CC(=O)N(CCO)Cc1ccccc1,4,-32,0,1,-1,-1,.,.,
COc1ccccc1COC(=O)c1cccc(S(=O)(=O)N2CCCC2)c1,7,-20,0,11*,2,10*,11*,14*,
CCCCNC(=O)C1CC(=O)N(C2CCCC2)C1 (configuration not stated),-1,0,0,0,-4,12*,-5,-3,
O=S(Cc1ccc(Br)cc1)Cc1nnc(SCc2c(F)cccc2Cl)n1-c1ccccc1 (configuration not stated),7,-22,0,2,4,2,.,.,
Cc1ccc(CN2CCCCC(NC(=O)c3ccc(Br)cc3)C2=O)cc1 (configuration not stated),10,9,1,1,2,6,.,.,
Cc1ccc(C2=CCN(C)C(=O)N2c2ccc([N+](=O)[O-])cc2)cc1,1,0,0,-2,2,3,.,.,
Cc1ccc(-c2ccc(/C=N/NC(=S)Nc3ccccc3)o2)cc1[N+](=O)[O-],14,8,-1,-1,14*,9.7*,-13,-14,ADAM10 counter=24*;ADAM17 confirm=17*
C#CCN1CC(N2CCN(CCO)CC2)CS1(=O)=O (configuration not stated),-4,6,1,0,-1,1,.,.,
CCOC(=O)Cc1csc(NC(=O)c2ccc(Cl)s2)n1,7,-1,0,-12,-3,-7,.,.,
O=C(CCNS(=O)(=O)c1ccccc1C(F)(F)F)NCCCSc1ccccc1,9,-47,0,-1,8.7*,12*,-6,-1,ADAM10 counter=14;ADAM17 confirm=10*
Cc1ccc(NC(=O)COc2cccc3ccc(C)nc23)c(Br)c1,7,-9,0,1,1,13*,-8,-5,
CCCNC(=O)C[C@H]1CC[C@H]2[C@@H](COc3ccc(NC(=O)c4cncs4)cc3C(=O)N2C)O1,12,-10,0,11*,-7,12*,16*,18*,
C[C@]12CC[C@H](OC(=O)CCC(=O)O)CC1=CCC1C2CC[C@@]2(C)C1CC[C@@H]2N (some centres not stated),-2,12,-1,1,-2,4,.,.,
COc1ccc(N2C(=O)C3C(C2=O)C3(c2ccccc2)c2ccccc2)cc1 (configuration not stated),17,-6,1,-1,13*,12*,-3,-5,ADAM10 counter=9;ADAM17 confirm=7
COc1ccc(C2C(C(=O)Nc3c(C)cccc3C)CCC(=O)N2c2ccc(OC)cc2)cc1 (configuration not stated),-10,11,0,-3,-1,2,.,.,
CN(Cc1ccccc1)C(=O)c1ccc(NC(=O)Cc2ccc(NC(=O)C3CCN(C(=O)C4CCCC4)CC3)cc2)cc1,3,-43,1,5,9.1*,10.0*,-4,3,ADAM10 counter=33*;ADAM17 confirm=9.2*
CCC(=O)Nc1nnc(C)s1,6,1,0,6,12*,10*,-3,0,ADAM10 counter=-1;ADAM17 confirm=6
SMILES,ADAM10 inh,sPLA2-III inh,KLK7 zymogen act,PLCb3 inh,ADAM17 inh,PLC-gamma1 inh,PLCg1 ctr,PLCb3 confirm,others
CC(C)=CCC/C(C)=C/CN1CC(=O)N2[C@H](C[C@@]3(n4ccc5ccccc54)c4ccccc4N(S(=O)(=O)c4ccccc4)[C@@H]23)C1=O,3,-3,0,1,3,0,.,.,
CC(=O)Nc1ccc2c(c1)C(=O)N(C)[C@H]1CC[C@H](CC(=O)NCc3ccc(F)cc3)O[C@@H]1CO2,6,-11,-1,7,-1,6,.,.,
Cc1cc(F)cc(-c2cc(C(=O)NCc3cccc(Cl)c3)[nH]n2)c1,12,-7,0,2,9.1*,10*,-5,-6,ADAM10 counter=6;ADAM17 confirm=2
O=C(Nc1ccccc1)C1C2CCC3C(CCC21)C3(Cl)Cl (configuration not stated),13,1,1,8,8.8*,11*,0,-1,ADAM10 counter=13;ADAM17 confirm=9.6*
O=[N+]([O-])c1cccc(-c2c(-c3ccccc3)ncc3ccc(F)cc23)c1,4,13,0,11*,11*,6,-2,-2,ADAM10 counter=6;ADAM17 confirm=5
O=C(Nc1ccccc1Oc1ccccc1)c1cc([N+](=O)[O-])ccc1Cl,-3,23*,0,-5,8.9*,2,.,.,ADAM10 counter=0;ADAM17 confirm=3;hGIII sPLA2 conf=14;535nm interf=-5

# Assay outcomes: PubChem BioAssay, The Scripps Research Institute Molecular Screening Center
